# Literature values in PubChem BioAssay AID977611.
# About 3,900 (100%) of roughly 3,900 compounds were called active. No cut-off is given here; in the data, nearly all actives have Kd up to about 4200 µM. So high a share suggests a set chosen from earlier hits. The list shows a part of the results. *1 amine or outer side, *2 acyl side, *3 side chain or, on linkers, in order; H or OH if unused. Where a SMILES comes first, the peptide text is derived from it. Non-standard residues stand in square brackets, D forms with d. Square brackets hold non-standard residues; d marks the D form. Residues, ends and D or L forms follow the SMILES beside them. Peptide text beside a SMILES is read from it. [ ]: non-standard residue; d: D form. The star is where a group is joined. Orn(CH(NH2)2) = NC(N)NCCC[C@H](N)C(=O)O; Lys(Me2) = CN(C)CCCC[C@H](N)C(=O)O; Suc = O=C(CCC(=O)[*:2])[*:1]; Bz = O=C(c1ccccc1)*
# Assay: PubChem AID 977611
# Details: PDB protein-ligand complexes, literature Kd
compound,measurement,setting,value
C[C@@H](O)[C@H](NC(=O)CNC(=O)[C@@H](N)CCCNC(N)N)C(=O)O,Kd,"protein: Proto-oncogene tyrosine-protein kinase Src, PDB entry 4hxj",74.3 µM (active)
OC[C@H]1CN[C@@H](O)[C@@H](O)[C@@H]1O,Kd,"protein: MANNOSYL-OLIGOSACCHARIDE 1,2-ALPHA-MANNOSIDASE, PDB entry 4ayr",0.099 µM (active)
C[C@H]1NC(=NCCC[C@H](N)C(=O)O)N[C@H]1O,Kd,"protein: Advanced glycosylation end product-specific receptor V domain, PDB entry 2mov",0.04 µM (active)
H-AGGPTIEEVD-OH,Kd,"protein: Protein UNC-45, PDB entry 4i2w",121 µM (active)
C[C@H](N)C(=O)N1CCC[C@H]1C(=O)N1CCC[C@H]1C(=O)NCC(=O)N[C@H](C(=O)N[C@@H](C)C(=O)N[C@@H](CCCNC(N)N)C(=O)N[C@@H](CCCNC(N)N)C(=O)N[C@@H](CCCCN)C(=O)N[C@@H](CCCNC(N)N)C(=O)N[C@@H](CCCCN)C(=O)N[C@@H](C)C(=O)N[C@@H](CC(=O)O)C(=O)N[C@@H](CO)C(=O)O)[C@@H](C)O (H-APPGTA[Orn(CH(NH2)2)][Orn(CH(NH2)2)]K[Orn(CH(NH2)2)]KADS-OH),Kd,"protein: Signal recognition particle 43 kDa protein, chloroplast, PDB entry 2hug",1.06 µM (active)
C[C@H](NC(=O)[C@H](CCCCN)NC(=O)[C@H](CCCCN)NC(=O)[C@H](CCCCN)NC(=O)[C@@H](NC(=O)[C@H](CO)NC(=O)CNC(=O)[C@H](CCCCN)NC(=O)[C@@H]1CCCN1C(=O)[C@H](CCC(=O)O)NC(=O)[C@@H]1CCCN1C(=O)[C@H](CCC(=O)O)NC(=O)[C@H](CCCCN)NC(=O)[C@H](CCCNC(N)N)NC(=O)[C@H](CCCCN)NC(=O)[C@H](C)NC(=O)[C@@H](N)CO)[C@@H](C)O)C(=O)N[C@@H](CCCCN)C(=O)N[C@H](C(=O)O)[C@@H](C)O (H-SAK[Orn(CH(NH2)2)]KEPEPKGSTKKKAKT-OH),Kd,"protein: Importin subunit alpha-2, PDB entry 3uvu",0.042 µM (active)
C[C@H](N)C(=O)N[C@@H](C)C(=O)N[C@@H](CCCCN(C)C)C(=O)N[C@@H](CO)C(=O)N[C@H](C(=O)NCC(=O)NCC(=O)O)[C@@H](C)O (H-AA[Lys(Me2)]STGG-OH),Kd,"protein: Euchromatic histone-lysine N-methyltransferase 1(Glp), PDB entry 3b95",7 µM (active)
H-DPGEGPST-OH,Kd,"protein: Ubiquitin carboxyl-terminal hydrolase 7(USP7), PDB entry 1yy6",0.86 µM (active)
C[C@H](N)C(=O)N[C@@H](CCCNC(N)N)C(=O)N[C@H](C(=O)N[C@@H](CCCCN(C)C)C(=O)N[C@@H](CCC(N)=O)C(=O)N[C@H](C(=O)N[C@@H](C)C(=O)N[C@@H](CCCNC(N)N)C(=O)N[C@@H](CCCCN(C)C)C(=O)N[C@@H](CO)C(=O)N[C@H](C(=O)NCC(=O)NCC(=O)N[C@@H](CCCCN)C(=O)N[C@@H](C)C(=O)N1CCC[C@H]1C(=O)NCC(=O)NCC(=O)O)[C@@H](C)O)[C@@H](C)O)[C@@H](C)O,Kd,"protein: heterochromatin protein 1 (HP1), PDB entry 1guw",1.9 µM (active)
C[C@H](NC(=O)[C@@H](NC(=O)CNC(=O)[C@@H]1CCCN1C(=O)[C@@H]1CCCN1C(=O)[C@H](C)NC(=O)[C@H](CCCCN)NC(=O)[C@@H](N)CCC(N)=O)[C@@H](C)O)C(=O)N[C@@H](CCCNC(N)N)C(=O)N[C@@H](CCCNC(N)N)C(=O)N[C@@H](CCCCN)C(=O)N[C@@H](CCCNC(N)N)C(=O)N[C@@H](CCCCN)C(=O)O (H-QKAPPGTA[Orn(CH(NH2)2)][Orn(CH(NH2)2)]K[Orn(CH(NH2)2)]K-OH),Kd,"protein: A. thaliana cpSRP43 Delta CD3, PDB entry 3ui2",0.43 µM (active)
CC(C)[C@H](NC(=O)[C@@H]1CCCN1C(=O)[C@@H](N)Cc1ccc(O)cc1)C(=O)N[C@@H](CCCCN)C(=O)N[C@@H](CCCCN)C(=O)N[C@@H](CCCCN)C(=O)N[C@@H](C)C(=O)N[C@@H](CCCNC(N)N)C(=O)N[C@@H](CCCCN(C)C)C(=O)N[C@@H](CO)C(=O)N[C@@H](C)C(=O)NCC(=O)O (H-YPVKKKA[Orn(CH(NH2)2)][Lys(Me2)]SAG-OH),Kd,"protein: Human Chromobox Homolog 3 (CBX3), PDB entry 3tzd",52 µM (active)
O=C1C=C(O)C(=O)C=C1O,Kd,"protein: 5-chloro-2-hydroxyhydroquinone dehydrochlorinase (TftG), PDB entry 4lbp",11.4 µM (active)
CNS(=O)(=O)Nc1nccc(Cc2c(C)c3ccc(Oc4ncccn4)cc3oc2=O)c1F,Kd,"protein: Dual specificity mitogen-activated protein kinase kinase 1, Human MEK1 kinase, PDB entry 3wig",0.0023 µM (active)
CC(C)C[C@H](NC(=O)[C@@H](NC(=O)CNC(=O)c1ccccc1)C(C)C)C(=O)N[C@@H](CCCCN)C(=O)N[C@@H](CCC(=O)O)C(=O)N[C@@H](Cc1ccc(O)cc1)C(=O)NCC(=O)N[C@H](C(=O)O)C(C)C (Bz-GVLKEYGV-OH),Kd,"protein: NAD-DEPENDENT PROTEIN DEACYLASE SIRTUIN-5, MITOCHONDRIAL zebrafish Sirtuin 5, PDB entry 4utr",0.7 µM (active)
same,Kd,"protein: NAD-DEPENDENT PROTEIN DEACYLASE SIRTUIN-5, MITOCHONDRIAL zebrafish Sirtuin 5, PDB entry 4utv",8.2 µM (active)
same,Kd,"protein: NAD-DEPENDENT PROTEIN DEACYLASE SIRTUIN-5, MITOCHONDRIAL zebrafish Sirtuin 5, PDB entry 4utx",5.78 µM (active)
same,Kd,"protein: NAD-DEPENDENT PROTEIN DEACYLASE SIRTUIN-5, MITOCHONDRIAL zebrafish Sirtuin 5, PDB entry 4uu7",0.83 µM (active)
same,Kd,"protein: NAD-DEPENDENT PROTEIN DEACYLASE SIRTUIN-5, MITOCHONDRIAL zebrafish Sirtuin 5, PDB entry 4uu8",0.29 µM (active)
same,Kd,"protein: NAD-DEPENDENT PROTEIN DEACYLASE SIRTUIN-5, MITOCHONDRIAL zebrafish Sirtuin 5, PDB entry 4uua",5.78 µM (active)
CC(C)C[C@H](NC(=O)[C@@H](NC(=O)CNC(=O)c1ccccc1)C(C)C)C(=O)N[C@@H](CCCCNC(=O)CCC(=O)O)C(=O)N[C@@H](CCC(=O)O)C(=O)N[C@@H](Cc1ccc(O)cc1)C(=O)NCC(=O)N[C@H](C(=O)O)C(C)C (Bz-GVLK(Suc)EYGV-OH),Kd,"protein: NAD-DEPENDENT PROTEIN DEACYLASE SIRTUIN-5, MITOCHONDRIAL zebrafish Sirtuin 5, PDB entry 4utn",0.71 µM (active)
CC(=O)n1ccc2nc3ccc(Cl)cc3c-2c1,Kd,"protein: Bromodomain adjacent to zinc finger domain protein 2B BAZ2B Bromodomain, PDB entry 4nra",65 µM (active)
c1ccc(-c2nsc(N3CCCNCC3)n2)cc1,Kd,"protein: INTEGRASE, PDB entry 4ah9",3500 µM (active)
Cc1ccc(C(=O)N(CCCN)[C@@H](C2=C(Cc3ccccc3)C(O)c3ccc(Cl)cc3O2)C(C)C)cc1 (stereo partly drawn),Kd,"protein: KINESIN-LIKE PROTEIN KIF11, PDB entry 4bxn",0.01 µM (active)
